Screening data deposited in PubChem BioAssay by National Center for Advancing Translational Sciences (NCATS).
Only some compounds are listed: those with a hit (about 6.6% of all), similar ones and a draw of the others.
KB-3-1 cytotox: qHTS assay for MDR1-selective chemotherapeutics: Primary screen using the parental adenocarcinoma cell KB-3-1 | KB-3-1 viability, CellTiter-Glo ATP luminescence, 72 h | 1.4% of 400,000 active | Potency, µM (doses to about 46.1 µM), usual class: cytotoxic | AID 1347075, 2019; further: on the % scale 0 is the no-effect control and ±100 the full control effect; nearly all actives have a fitted effect of over 60% in size
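Screening of KB-3-1 cells (DMEM, 10% FBS, phenol-red free) ran from lowest to highest compound concentration; after 72 h at 37 °C viability was read luminescently and curves fitted.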
HT1080NT lethal: qHTS for induction of synthetic lethality in tumor cells producing 2HG: qHTS for the HT-1080-NT fibrosarcoma cell line | HT-1080-NT fibrosarcoma viability, CellTiter-Glo ATP luminescence, 48 h | Potency, µM (doses to about 46.1 µM), without a hit: top-dose activity, negative = less viability, actives largely listed as cytotoxic | 1.6% of 360,000 active | AID 686970, 2013;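 further: NT is the 2HG producing partner of a matched IDH1 knockdown line; 0% = DMSO-treated cells and -100% = media-only wells without cells; nearly all actives have a fitted effect of over 55% in size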
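Compounds were tested in concentration-response format on HT-1080-NT cells for 48 hours at 37 degrees C. Cell viability came from CellTiter-Glo luminescence; curves were classified by r2, response magnitude and activity.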
TGFb inhibitor: qHTS for Inhibitors of TGF-b | HepG2 CAGA-GFP TGF-b/SMAD3 reporter, GFP fluorescence, 18 h; TGF-beta stimulated, 500 pg/mL final | Potency, µM (titrated, usually from 46.1 µM), for the others: at the highest dose activity, negative = inhibition, hits mostly inhibitors | 1.2% of 410,000 active | AID 588855, 2011; further: on the % scale 0 is the no-effect control and ±100 the full control effect; nearly all actives have a fitted effect of over 65% in size
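Per well, imaged GFP fluorescence of HEPG2 CAGA-GFP cells gives the signal; cells get compound, then TGF-beta (500 pg/mL final), 18 h at 37 degrees C; %Activity versus -TGF-beta and +DMSO controls.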
KB-V1 cytotox: qHTS assay for MDR1-selective chemotherapeutics: Primary screen using the drug-selected MDR subline cells KB-V1; 3.4% of 400,000 active; KB-V1 MDR cells viability, CellTiter-Glo, 72 h; Potency, µM (highest dose often 46.1 µM), hits mostly cytotoxic; AID 1347076, 2019; further: on the % scale 0 is the no-effect control and ±100 the full control effect; nearly all actives have a fitted effect of over 60% in size
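KB-V1 cells (P-gp-expressing MDR subline of KB-3-1) in phenol-red-free DMEM with 10% FBS were exposed to library compounds over a concentration series for 72 h at 37 degrees C. Viability read by CellTiter-Glo luminescence; concentration-effect curves fitted after normalization.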
HT1080 IDH1KD tx: qHTS for induction of synthetic lethality in tumor cells producing 2HG: qHTS for the HT-1080-IDH1KD cell line. HT-1080 IDH1 knockdown viability, ATP luminescence, 48 h. Potency, µM (doses to about 46.1 µM), for the others: at the highest dose activity, negative = toxicity, most hits filed as cytotoxic. 2% of 360,000 active. AID 686971, 2013;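 further: 0% = DMSO wells and -100% = cell-free medium wells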
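% activity derives from luminescence (CellTiter-Glo), normalised to DMSO and no-cell wells. HT-1080-IDH1KD cells, 750/well, had 48 h compound exposure at 37 °C.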
HepG2 tox: qHTS for Inhibitors of TGF-b: Cytotox Counterscreen | HepG2 CAGA-GFP viability, ATP luminescence, 18 h | Potency, µM (titrated, usually from 46.1 µM), for inactives: at the highest dose activity change, negative = cytotoxicity, most hits filed as cytotoxic | 0.76% of 410,000 active | AID 588856, 2011
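HepG2 CAGA-GFP cells (1000/well, DMEM with 1% FBS) received compound, then TGF-beta at 500 pg/mL final, and were incubated 18 hours at 37 degrees C. Viability was read by CellTiter-Glo luminescence. Media-only wells were set as complete cell-killing and DMSO as no toxicity.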
The depositor's hits bear a star; i = inactive; ? = inconclusive; / = not tested or not shown. The call rests on the fitted dose curve; in most records, active means well fitted curve in the direction sought with a large enough effect; inconclusive means small, poorly fitted or top-dose-only effect, or another doubt; inactive means no such curve, though single readings can be large; an effect the other way counts as inactive or inconclusive. Potency means the concentration at half of the fitted maximal effect.

SMILES	KB-3-1 cytotox	HT1080NT lethal	TGFb inhibitor	KB-V1 cytotox	HT1080 IDH1KD tx	HepG2 tox
CC1CC(C)CN(C(=O)c2ccc3c(c2)OCCO3)C1 (centres undefined)	?	-2%	?	?	-2%	-11%
COc1ccc(N2CCN(C(CNC(=O)C(=O)NCCc3ccccc3)c3cccnc3)CC2)cc1 (centres undefined)	i	/	-30%	i	/	-7%
COc1cccc(NC(CNS(=O)(=O)c2ccc(C)cc2)c2ccccc2)c1 (centres undefined)	?	/	14µM*	18µM*	/	-94%
Cc1ccc(S(=O)(=O)N2CCCC(C(=O)NCCC3=CCCCC3)C2)cc1 (centres undefined)	i	19%	-10%	i	-2%	-1%
COc1ccc(NC(=O)CCC2CCCCC2)cc1S(=O)(=O)N1CCCCC1	5.2µM*	3%	?	3.3µM*	-22%	-8%
CC1(C)CC(N2CCCC2)=CC(=[N+]2CCCC2)C1	18µM*	?	?	i	?	-31%
Cc1onc(-c2ccccc2)c1C(=O)N/N=C(\N)COc1ccc(Cl)cc1	?	?	-4%	15µM*	?	1%
O=C(O)c1cc(O)c2c(c1)[C@@H]([C@H]1c3cc(C(=O)O)cc(O)c3C(=O)c3c(O[C@@H]4O[C@H](CO)[C@@H](O)[C@H](O)[C@H]4O)cccc31)c1cccc(O[C@@H]3O[C@H](CO)[C@@H](O)[C@H](O)[C@H]3O)c1C2=O	i	-23%	14µM*	i	-25%	-27%
COc1ccc(CCNC(=O)Cn2nc(C)c3c(C)n(-c4ccccc4)nc3c2=O)c(OC)c1	i	-6%	-26%	i	-7%	-7%
N#CCCN1CCN(Cc2cc(-c3ccccc3)ccc2O)CC1	i	?	0%	21µM*	?	-17%
COc1ccc(CCCNC(=O)C2(C)Cc3c(-c4ccc5c(c4)OCO5)ccnc3O2)cc1 (centres undefined)	?	?	?	?	?	-32%
COc1ccc(CN(C(=O)CSc2nnc(-c3ccccc3C)o2)c2ccc(F)cc2)cc1	i	?	?	i	?	-92%
Cc1cccc(N2CCN(C(=O)c3c(C)oc4ncnc(N5CCOCC5)c34)CC2)c1C	/	/	-13%	/	/	-4%
CCOc1ccc(CNC(=O)c2cc3c(=O)n(Cc4cccs4)ccc3nc2C)cc1	/	/	?	/	/	-19%
CC(C)(C)OC(=O)NCCCC[C@H](NC(=O)c1[nH]cnc1C(=O)Nc1ccc(CNC(=O)OC(C)(C)C)cc1)C(=O)OC(C)(C)C	i	?	-25%	i	?	-4%
CCc1ccccc1NC(=O)Cn1nc2c3cc(F)ccc3n(Cc3cccc(C)c3)cc-2c1=O	i	/	0%	i	/	-53%
CC(C)Oc1ccc(CNC(=O)c2cc3ccccn3n2)cc1	i	/	?	i	/	-2%
Cc1cccc2sc(N(CCCN3CCOCC3)C(=O)CS(=O)(=O)c3ccc(F)cc3)nc12	i	-1%	2%	i	2%	3%
CCN(CC)CCNC(=O)c1ccc(NC(=O)c2cn(-c3ccccc3)nc2-c2cccs2)cc1	?	?	?	?	?	11µM*
CCOc1ccc(CCN2C(=S)N([C@@H](Cc3ccc(O)cc3)CN3CCCC3CN3C(=S)NC[C@@H]3Cc3ccc(O)cc3)C[C@@H]2CC(C)C)cc1 (some centres undefined)	?	-19%	?	i	-29%	0%
CCCC[n+]1c(/C=C/c2c(OC)cc(OC)cc2OC)ccc2ccccc21	i	/	60%	i	/	-49%
O=C(C1CCN(S(=O)(=O)c2ccc(Cl)s2)CC1)N1CCN(c2ccccc2)CC1	i	-8%	?	18µM*	6%	-5%
